# Bioassay records: PubChem BioAssay, several laboratories
# This is a sample that favours compounds with a hit; in the whole collection about 4% have one here.
# Gli-Sufu block: antagonists of Gli-Sufu signaling; hit rate 0.74% among 340,000; AID 588413; Sufu-KO-LIGHT fibroblasts, Gli luciferase reporter luminescence; inhibition, % at 5 µM;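 active = inhibition above about 55%, limit read from the data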;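 note: 0% = DMSO-treated cells and 100% = wells with medium but no cells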
# 697 NFkB inh: inhibitors of the PMA/ionomycin-induced NF-kB reporter in 697 B cells | 697 B-cell NF-kB luciferase reporter, 16 h | inhibition, % at 4 µM | hit rate 0.33% among 330,000 | AID 435022; in the data active = inhibition above about 35%
# Jurkat NFkB inh: lowers PMA/ionomycin-induced NF-kB signal in Jurkat cells; inhibition, % at 4 µM; PMA/ionomycin-induced NF-kB luciferase reporter, luminescence; hit rate 0.53% among 330,000; in the data active = inhibition above about 50%
# Beta apoptosis: blocks beta cell apoptosis; hit rate 0.8% among 300,000; INS-1E cytokine-induced death, ATP luminescence, 48 h; percent of positive-control rescue, neutral wells zero; protection from apoptosis, % (test concentration not listed);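 active = Every replicate reaches about 75%, or at least half do and their mean reaches it too, limit read from the data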;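 note: 0% = cytokine-treated negative control wells and 100% = positive control rescue; higher means more ATP so stronger rescue from cytokine killing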
# Mdm2-MdmX inh: inhibitors of human Mdm2/MdmX interaction; O15151+Q00987; inhibition, % at 8 µM; AID 485346; hit rate 3% among 330,000; SaOS-2 split-luciferase Mdm2/MdmX complementation, luminescence;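 active = inhibition of at least 50% at 8 µM in the primary screen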
# Target sequence (O15151 whole entry, looked up): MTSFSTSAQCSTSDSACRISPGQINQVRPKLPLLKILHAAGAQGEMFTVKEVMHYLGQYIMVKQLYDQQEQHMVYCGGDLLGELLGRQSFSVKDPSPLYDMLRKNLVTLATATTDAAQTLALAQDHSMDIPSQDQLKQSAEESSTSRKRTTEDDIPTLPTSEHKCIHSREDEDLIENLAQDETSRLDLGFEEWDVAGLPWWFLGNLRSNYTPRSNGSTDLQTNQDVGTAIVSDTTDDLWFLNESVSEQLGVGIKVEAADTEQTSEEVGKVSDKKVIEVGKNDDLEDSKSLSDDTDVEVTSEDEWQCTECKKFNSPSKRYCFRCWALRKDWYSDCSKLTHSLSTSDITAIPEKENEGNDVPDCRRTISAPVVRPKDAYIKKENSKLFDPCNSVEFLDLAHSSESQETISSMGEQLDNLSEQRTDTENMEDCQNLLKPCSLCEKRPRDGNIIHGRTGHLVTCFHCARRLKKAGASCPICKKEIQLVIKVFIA
# Target sequence (Q00987 whole entry, looked up): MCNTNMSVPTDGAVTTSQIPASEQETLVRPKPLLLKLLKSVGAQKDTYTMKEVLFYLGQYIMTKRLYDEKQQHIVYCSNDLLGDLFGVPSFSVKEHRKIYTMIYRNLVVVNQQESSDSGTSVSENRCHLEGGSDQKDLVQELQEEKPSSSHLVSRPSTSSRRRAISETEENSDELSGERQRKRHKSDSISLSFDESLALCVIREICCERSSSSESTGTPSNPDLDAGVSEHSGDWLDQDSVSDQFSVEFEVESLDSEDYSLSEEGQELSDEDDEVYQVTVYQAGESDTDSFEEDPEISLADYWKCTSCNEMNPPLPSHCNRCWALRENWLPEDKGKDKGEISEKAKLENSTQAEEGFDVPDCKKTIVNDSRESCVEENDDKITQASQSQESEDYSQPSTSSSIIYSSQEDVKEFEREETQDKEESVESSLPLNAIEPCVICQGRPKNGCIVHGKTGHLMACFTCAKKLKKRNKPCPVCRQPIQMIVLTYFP
# 697 NFkB conf: inhibitors of the PMA/ionomycin-induced NF-kB reporter in 697 B cells, retest; shares compounds with 697 NFkB inh; 697 B-cell NF-kB luciferase, 16 h; inhibition, % at 4 µM; hit rate 35% among 2,000; AID 449746; in the data active = inhibition mostly above about 28%, no sharp cut-off; inactive = mostly below about 22%
# * hit, by the source's call; x = not tested or not shown.
SMILES,Gli-Sufu block,697 NFkB inh,Jurkat NFkB inh,Beta apoptosis,Mdm2-MdmX inh,697 NFkB conf
CC1CCCC(C)N1C(=O)COC(=O)CSc1ccc(C(N)=O)cc1[N+](=O)[O-] (configuration not stated),2,35*,6,-3,3,-11
COCCNc1nnc(SC(C)C(=O)Nc2ccc(-c3nc4ccc(C)cc4s3)cc2)s1 (configuration not stated),-63,-294,-125,-16,-186,-282
COc1ccc(/C=C2/SC(=S)N(CCC(=O)O)C2=O)cc1,27,74*,45,0,25,75*
Cc1ccc(C(=O)CNc2ccc(Cl)cc2)cc1,-8,10,-2,0,10,x
CCNc1nc(NCC)nc(N(CC)C(N)=S)n1,4,10,7,4,14,x
CCn1c(=O)c2cc(C(=O)N3CCCC3)sc2c2ccccc21,x,53*,-8,x,-6,32*
CC1(C)C/C(=N\NC(=S)Nc2ccccc2F)c2cc(O)ccc2O1,20,7,-2,9,36,x
CN1C(=O)CC(c2ccco2)Sc2ccccc21 (configuration not stated),10,39*,-2,-2,29,29*
C[C@H](CO)N1C[C@H](C)[C@@H](CN(C)Cc2ccc(C(=O)O)cc2)Oc2c(cccc2N(C)C)C1=O,-43,21,2,-2,-7,x
c1ccc(CNc2ccc3ccccc3n2)nc1,-90,-265,-130,-5,-96,-194
Cc1ccc(C(=O)/C=C/Nc2cccc(O)c2)cc1,-49,-109,-70,-1,-125,x
Oc1ccccc1C=NC(c1ccccc1)C(O)c1ccccc1 (configuration not stated),1,-11,-5,-7,-3,x
O=C(c1cccc(S(=O)(=O)N2CCc3ccccc32)c1)N1CCOCC1,1,14,3,3,14,x
CNS(=O)(=O)c1cccc(C(=O)OCC(=O)N2c3ccccc3CC2C)c1 (configuration not stated),3,36*,1,3,16,-7
O=C(c1ccc([N+](=O)[O-])cc1)N(Cc1ccc(Cl)cc1Cl)N1C(=O)CCCC1=O,23,9,-24,-1,-7,x
COc1cccc(C(=O)Nc2sc(C(C)C)cc2C(N)=O)c1OC,1,4,-21,3,3,x
CCn1c(=O)cc(OCC(=O)NCCCN2CCCC2=O)c2ccccc21,-31,-11,-8,-6,3,x
O=C(O)c1ccccc1N=Cc1c(O)n(-c2nccs2)c(=O)c2ccccc12,0,42*,19,1,16,12
C=CC[C@@H](CC(=O)N(CCO)Cc1ccccc1)C(=O)N[C@@H](COC(=O)[C@H](CC=C)CC(=O)OC(C)(C)C)Cc1c[nH]c2ccccc12,13,-31,-14,-5,39,x
COc1ccccc1/C=C1/SC(=S)N(CCC(=O)Nc2cccnc2)C1=O,12,35*,1,-5,29,28*
COc1ccc(-c2nsc3c(N4CCCC4)ncnc23)cc1,-7,-458,-77,0,35,-348
O=C(NCc1ccccc1)C1CCN(S(=O)(=O)N2CCOCC2)CC1,3,41*,-5,-9,15,-4
c1ccc2c(-c3nnc4n3CCCCC4)cc(-c3ccncc3)nc2c1,-5,7,-8,x,11,x
Cc1c(CCC(=O)N2CCC(C(=O)O)CC2)c(=O)oc2cc3oc4c(c3cc12)CCCC4,6,49*,0,-3,-9,47*
O=C(N/N=C/c1ccncc1)c1cccc([N+](=O)[O-])c1,x,-3,-19,2,-31,x
SMILES,Gli-Sufu block,697 NFkB inh,Jurkat NFkB inh,Beta apoptosis,Mdm2-MdmX inh,697 NFkB conf
O=S(=O)(Nc1nc2ccccc2nc1NCC1CCCO1)c1cc(Cl)ccc1Cl (configuration not stated),6,-14,9,7,21,x
N#Cc1ccc(C(=O)Nc2cccc3ccccc23)c(F)c1,-3,1,0,1,7,x
CCCOc1ccc(-c2cc3onc(-c4ccccc4)c3c(=O)n2C)cc1,-38,-278,10,43,-73,-370
Cc1ccccc1-n1nnnc1SCC(N)=O,3,5,-7,-8,-7,x
O=[N+]([O-])c1ccccc1NC(=S)N/N=C/c1ccc(O)c(O)c1,-3,-324,-144,-2,-18,-180
Cc1c(CCO)c(=O)oc2n[nH]c(-c3ccccc3)c12,11,35*,5,x,-21,24*
COCc1cc(CN2CCN(C)CC2)c(O)c2ncccc12,10,-8,2,24,7,x
CC(C)Oc1cc(O)c2c(=O)c(-c3ccc(O)cc3)coc2c1,-93,-285,-33,x,-134,-191
COc1ccc(NC(=O)COC(=O)Cc2c(F)cccc2Cl)cc1,-6,-14,-17,-6,-26,x
O=C(Nc1ccccc1SCC1CSc2nc3ccccc3c(=O)n21)c1ccccc1Cl (configuration not stated),-3,-14,9,11,-14,x
CC(=O)Nc1nnc(Cc2c[nH]c3ccccc23)s1,-3,17,-7,-11,-10,x
O=C(O)c1ccc(N/N=C/c2cc3cc4c(cc3nc2Cl)OCCO4)cc1,-133,-493,-103,-10,-23,-480
Cc1cc(C)cc(-n2nnnc2SCC(=O)Nc2nc(-c3ccc(F)cc3)cs2)c1,5,5,8,5,43,x
Cc1cc(=O)[nH]c(N/N=C/c2c[nH]c3ccccc23)n1,4,36*,4,0,34,7
COc1ccc(Cl)cc1C(=O)Nc1nc2ccccc2[nH]1,-80,-385,-77,11,46,-439
COc1ccc2c(c1)c(C(C)=O)c(C)n2-c1ccccc1,-6,-19,-2,-8,31,x
O=C(c1cccc([N+](=O)[O-])c1)N1CCCC(C(=O)N2CCN(c3ccccc3)CC2)C1 (configuration not stated),1,17,15,-2,21,x
COC(=O)C1CCN(C(=O)c2oc3c(Cl)cc(C)cc3c2C)CC1,-103,-265,-99,2,-98,-282
COc1cc(N)c(C(=O)c2nccc3cc(OC)c(OC)cc23)cc1OC,9,-6,-15,-7,17,x
CCCCC(=O)Nc1nc2c(OC)ccc(OC)c2s1,5,36*,-3,0,24,27
CCCCCCCCNC(=O)c1ccc(C)cc1,x,80*,-25,-3,-9,-8
CCOc1cc(C(=O)Nc2ccccc2F)cc(Br)c1OCC,5,21,10,10,33,x
Cc1ccc(S(=O)(=O)c2cc3c(=O)n4ccccc4nc3n(Cc3ccco3)c2=N)cc1C,-9,40*,22,-35,24,0
Cc1c(CCC(=O)N[C@@H](C)C(=O)O)c(=O)oc2cc3oc4c(c3cc12)CCCC4,11,41*,12,2,-46,18
CC(C)NC(=O)COC(=O)c1ccc(Cl)c(S(N)(=O)=O)c1,-6,9,-10,2,18,x
